Laboratory results reported in PubChem BioAssay (NCI).
Several values for one entry are separate records, joined by “and”; a condition that tells them apart may be missing. Identical values can stand only once. The panel holds about 79,000 compounds, 15% with a hit somewhere; the sample as a whole holds those more often. Activity calls are given as the source filed them. Cut-off read from the data, not from the text of the source: active = growth inhibition above about 70%; inactive = the rest.

Assays:
[1] = NCI Yeast Anticancer Drug Screen. Data for the rad50 strain (AID 155);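 note: 0% = growth of vehicle-only cultures of the same strain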; conditions: S. cerevisiae rad50 strain growth inhibition, hits give high values
Outline: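 Cells are treated with compound, grown, and their growth is then scored against vehicle-only cultures of the same repair-deficient yeast strain.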

[2] = NCI Yeast Anticancer Drug Screen. Data for the mec2-1 strain (AID 157); conditions: S. cerevisiae mec2-1 strain, hits give high values
Outline: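 mec2-1 yeast strain, carrying an alteration in DNA damage repair or cell cycle control, was exposed to compounds; growth inhibition was measured relative to vehicle-treated controls.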

[3] = NCI Yeast Anticancer Drug Screen. Data for the sgs1 mgt1 strain (AID 161);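 note: 0% = growth of cultures given vehicle only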; conditions: S. cerevisiae sgs1 mgt1 strain, hits give high values
Outline: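 Growth of a repair-deficient yeast mutant was monitored after compound treatment and expressed as inhibition relative to vehicle-treated cultures.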

[4] = NCI Yeast Anticancer Drug Screen. Data for the cln2 rad14 strain (AID 165);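 note: 0% = growth equal to vehicle treated cultures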; conditions: S. cerevisiae cln2 rad14 strain, hits give high values
Outline: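 Yeast carrying cln2 and rad14 alterations (cell cycle control and DNA damage repair) were exposed to compounds. Growth inhibition was measured against vehicle-treated controls.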

[5] = NCI Yeast Anticancer Drug Screen. Data for the bub3 strain (AID 167); conditions: S. cerevisiae bub3 mutant strain, hits give high values
Outline: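 Part of a panel of yeast mutants defective in DNA damage repair or cell cycle regulation. Each strain is grown with compound, and inhibition is calculated relative to solvent-treated cultures.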

[6] = NCI Yeast Anticancer Drug Screen. Data for the mlh1 rad18 strain (AID 175); conditions: S. cerevisiae mlh1 rad18 strain growth inhibition, hits give high values
Outline: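 Growth inhibition of the yeast strain was measured after compound exposure and expressed relative to vehicle-treated controls. The strain carries defined defects in DNA damage repair.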

[7] = at 5.0 µM (retest, dose inferred, filed as 0.5)
[8] = at 50.0 µM (retest, dose inferred, filed as 5.0)

Measured: growth inhibition

Cc1ccc(S(=O)(=O)OCC(O)C(O)COS(=O)(=O)c2ccc(C)cc2)cc1 (stereo not drawn)
inactive: [1]; at 50.0 µM 35.8% and -13.8% and 12.6% | [2]; at 50.0 µM -10.2% and -4.45% and -13.8% | [3]; at 50.0 µM 25.3% and -27.6% and -5.9% | [4]; at 50.0 µM 11.1% and -21.9% and -13.5% | [5]; at 50.0 µM 9.15% and -12.4% and 6.35% | [6]; at 50.0 µM 26.1% and -1.9% and -2.9%

O=C(O)c1ccc(N=CC2CO2)cc1 (stereo not drawn)
inactive: [1]; [7] 23% | [1]; [8] 11% | [1]; at 50.0 µM -2% | [3]; [7] 13% | [3]; [8] 10% | [3]; at 50.0 µM 7.05% | [4]; at 50.0 µM 21.8% | [5]; at 50.0 µM -10% | [6]; [7] 32% | [6]; [8] 22% | [6]; at 50.0 µM -3.15%
active: [4]; [7] 96% | [4]; [8] 99% | [5]; [7] 90% | [5]; [8] 98%

CC(=O)OCc1cc2c(s1)C(=O)c1sccc1C2=O
active: [2]; at 50.0 µM 81% | [3]; at 50.0 µM 88.8% | [4]; at 50.0 µM 86.2% | [5]; at 50.0 µM 88.7% | [6]; [8] 89% | [6]; at 50.0 µM 89%
inactive: [2]; [7] 8% | [2]; [8] 67% | [3]; [7] 12% | [3]; [8] 15% | [4]; [7] 11% | [4]; [8] 21% | [5]; [7] 41% | [5]; [8] 60% | [6]; [7] 24%

CCOC(=O)C(=N\Nc1cccc(C)c1C)/C(C)=N\NC(N)=S
inactive: [1]; [7] 3% | [1]; [8] 35% | [3]; [7] 32% | [4]; [7] -6% | [4]; [8] 14% | [4]; at 50.0 µM 64.1% | [5]; [7] 3% | [5]; [8] 34% | [5]; at 50.0 µM 59.7% | [6]; [7] 30%
active: [1]; at 50.0 µM 70.2% | [3]; [8] 76% | [3]; at 50.0 µM 75.8% | [6]; [8] 81% | [6]; at 50.0 µM 81.1%

CCCCCCCCCCCCCCCC[N+](C)(C)CCCCCC(=O)OC
active: [1]; [7] 99% | [1]; [8] 99% | [1]; at 50.0 µM 98.9% | [2]; [7] 100% | [2]; [8] 100% | [2]; at 50.0 µM 99.1% | [4]; [7] 99% | [4]; [8] 99% | [4]; at 50.0 µM 97.4% | [5]; [7] 100% | [5]; [8] 100% | [5]; at 50.0 µM 98.5% | [6]; [7] 100% | [6]; [8] 100% | [6]; at 50.0 µM 98.7%

O=c1[nH]cnc2nc(I)[nH]c12
inactive: [2]; [7] -9% | [2]; [8] -3% | [2]; at 50.0 µM 0.05% | [3]; [7] -5% | [3]; [8] 5% | [3]; at 50.0 µM -0.3% | [4]; [7] 1% | [4]; [8] -7% | [4]; at 50.0 µM 38.5% | [5]; [7] -1% | [5]; [8] -8% | [5]; at 50.0 µM 30.1% | [6]; [7] 7% | [6]; [8] -5% | [6]; at 50.0 µM 6%

COC1OC2COC(c3ccccc3)OC2C(O)C1O (stereo not drawn)
inactive: [1]; at 50.0 µM -23.9% and 17.1% and 20.4% | [2]; at 50.0 µM -11.6% and -15.6% and -3.65% | [3]; at 50.0 µM -3.35% and 7.95% and 0.55% | [4]; at 50.0 µM -29.2% and -46% and -45.3% | [5]; at 50.0 µM -9.35% and -19.9% and -17.4% | [6]; at 50.0 µM -3.15% and -3.95% and 9.8%

O=C1C(CCl)=CS(=O)(=O)c2ccccc21
inactive: [2]; [7] 17% | [3]; [7] 16% | [4]; [7] 5% | [5]; [7] 4% | [6]; [7] 36%
active: [2]; [8] 99% | [2]; at 50.0 µM 99.3% | [3]; [8] 99% | [3]; at 50.0 µM 99.2% | [4]; [8] 99% | [4]; at 50.0 µM 99.3% | [5]; [8] 99% | [5]; at 50.0 µM 99.3% | [6]; [8] 99% | [6]; at 50.0 µM 99.2%

CC1CC2(C)ON=C(c3ccccc3)N2c2ccccc2S1 (stereo not drawn)
inactive: [1]; [7] -25% | [3]; [7] -24% | [4]; [7] -6% | [5]; [7] 10% | [6]; [7] 4%
active: [1]; [8] 98% | [1]; at 50.0 µM 87.7% | [3]; [8] 94% | [3]; at 50.0 µM 82.7% | [4]; [8] 97% | [4]; at 50.0 µM 87% | [5]; [8] 97% | [5]; at 50.0 µM 87% | [6]; [8] 98% | [6]; at 50.0 µM 83.7%

NCC(=O)NC(CO)C(=O)O (stereo not drawn)
inactive: [1]; at 50.0 µM -8.05% and -12.9% and -12.8% | [2]; at 50.0 µM -10.5% and -5.1% and -4.35% | [3]; at 50.0 µM -12.2% and -2.65% and -3.75% | [4]; at 50.0 µM -34.1% and -5.75% and -10.1% | [5]; at 50.0 µM -24.7% and -11.4% and -3.6% | [6]; at 50.0 µM -3.35% and -12.8% and -9.4%

Clc1ccc(C2=CCN3CC=C(c4ccc(Cl)cc4)C23)cc1
active: [1]; at 50.0 µM 99.8% | [3]; at 50.0 µM 100% | [4]; at 50.0 µM 99.6% | [5]; at 50.0 µM 99.8% | [6]; at 50.0 µM 99.8%
inactive: [1]; [7] 24% | [1]; [8] 18% | [3]; [7] 32% | [3]; [8] 46% | [4]; [7] 13% | [4]; [8] 5% | [5]; [7] 17% | [5]; [8] 41% | [6]; [7] 18% | [6]; [8] 39%

CC(=O)Oc1cc(OC(C)=O)c2cc(Br)ccc2c1OC(C)=O
active: [2]; at 50.0 µM 72.8% | [4]; at 50.0 µM 70.2% | [5]; at 50.0 µM 94.1% | [6]; at 50.0 µM 90.7%
inactive: [2]; [7] 3% | [2]; [8] 47% | [3]; [7] -19% | [3]; [8] 67% | [3]; at 50.0 µM 62.8% | [4]; [7] 0% | [4]; [8] 37% | [5]; [7] 0% | [5]; [8] 65% | [6]; [7] 5% | [6]; [8] 69%
